Screening results: PubChem, National Center for Advancing Translational Sciences (NCATS)
DT40 TDP1 no CPT = qHTS for Inhibitors of human tyrosyl-DNA phosphodiesterase 1 (TDP1): qHTS in cells in absence of CPT; DT40 Tdp1-/- hTDP1 cells, no CPT, ATP luminescence, 48 h; Potency, µM (titrated, usually from 46.2 µM), without a hit: at the highest dose activity change, negative = growth inhibition, most hits filed as inhibitors; 420,000 tested, 15% active; note: potency is the fitted concentration of half-maximal effect; nearly all actives have a fitted effect of over 55% in size
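Camptothecin absent (DMSO only). Human TDP1-complemented DT40 knockout cells, 400 cells/well, 37 °C for minimum 48 hr; ATP measured via CellTiter-Glo, 30 min dark incubation, luminescence.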
HT1080-NT tox = kills 2HG-producing HT-1080-NT fibrosarcoma cells; HT-1080-NT fibrosarcoma viability, CellTiter-Glo ATP luminescence, 48 h; Potency, µM (doses to about 46.1 µM), without a hit: at the top dose activity, negative = less viability, most hits filed as cytotoxic; 360,000 tested, 1.6% active; AID 686970;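 note: NT is the 2HG producing partner of a matched IDH1 knockdown line; potency is the fitted concentration of half-maximal effect; 0% = DMSO-treated cells and -100% = media-only wells without cells; nearly all actives have a fitted effect of over 55% in size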
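750 cells/well, RPMI + 5% FBS; 2 h settle, compound pin-transfer, 48 h at 37 degrees C. CellTiter-Glo 10 min RT, luminescence. Normalized to DMSO and media-only wells.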
HT1080 IDH1KD tx = HT-1080 IDH1 knockdown cell toxicity (counter line) | Potency, µM (top dose mostly 46.1 µM), without a hit: top-dose activity, negative = toxicity, usual class: cytotoxic | HT-1080 IDH1 knockdown viability, ATP luminescence, 48 h | AID 686971 | 360,000 tested, 2% active;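 note: potency is the fitted concentration of half-maximal effect; 0% = DMSO wells and -100% = cell-free medium wells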
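IDH1KD HT-1080 cells, 750/well, RPMI + 5% FBS; compound pinned after 2 h settling; 48 h, 37 °C; CellTiter-Glo luminescence; % activity normalised to DMSO and no-cell wells; curves fitted, classed by r2 and efficacy.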
DT40 TDP1 CPT = DT40-hTDP1 cell growth loss with CPT | 420,000 tested, 12% active | Potency, µM (doses to about 46.2 µM), without a hit: at the top dose activity change, negative = growth inhibition, hits mostly inhibitors | AID 686979 | chicken DT40 Tdp1-/-;hTDP1 cells + 20 nM CPT, ATP luminescence, 48 h; note: potency is the fitted concentration of half-maximal effect; nearly all actives have a fitted effect of over 55% in size
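Cell growth measured by CellTiter-Glo luminescence after a minimum 48 h, 37 C compound exposure with 20 nM CPT in Tdp1-knockout DT40 cells stably expressing hTDP1, seeded 400/well; qHTS titration format.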
IL-1B inflam inh = blocks inflammasome-driven IL-1 beta release; THP-1 LPS/ATP IL-1B secretion, AlphaLISA, 16 h; hits give low values; activity change, % at 57.5 µM; 360,000 tested, 4.7% active; AID 743279; in the data active = activity change below about -50%; inconclusive = mostly about -30% to -49%
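THP-1 cells pretreated 1 hr with compounds (up to 57.5 uM final), then stimulated with LPS (250 ng/mL final) plus ATP (1.25 mM final); secreted IL-1B measured by AlphaLISA after 16 hr, decreased signal indicating inhibition.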
* hit, by the source's call; ? = inconclusive; nt = no result given; [ ] = remark or other dose. Hits are enriched below; roughly 19% of the tested compounds scored in any of these assays. Unless noted, calls come from the whole dose curve; as a rule, active = well fitted curve in the direction sought with a large enough effect; inconclusive = small, poorly fitted or top-dose-only effect, or another doubt; inactive = no such curve, though single readings can be large; an effect the other way counts as inactive or inconclusive. Unless noted, % is set by controls: 0 for no effect and ±100 for the full control effect.

SMILES | DT40 TDP1 no CPT | HT1080-NT tox | HT1080 IDH1KD tx | DT40 TDP1 CPT | IL-1B inflam inh
CCOc1ccccc1NC(=O)CSc1nnc(C2CC2)n1CC | -12.6% | 24.0% | 1.8% | -2.6% | 1.0
COc1ccc(-n2c(SCCC#N)nnc2-c2cc(Cl)ccc2OC)cc1Cl | 16.4µM* | ? | 29.1µM* | ? | 30.1
CCCCC(=O)NC(Nc1cc(C)ccn1)(C(=O)OCC)C(F)(F)F (stereo unspecified) | ? | 5.7% | 9.1% | -4.7% | -5.5
CC(C)N(C(=O)c1ccccc1-c1ccccc1)C(C)C | 18.4µM* | -1.1% | -20.2% | ? | -14.4
CC(=O)Nc1cc(Br)ccc1O | 11.5% | 7.0% | -1.2% | 2.8% | 0.9
CC(=O)c1cc(-c2ccccc2)n(CC(=O)Nc2ccc(C)c(C)c2)c1C | 11.6µM* | ? | -29.7% | ? | -8.7
Cc1nc(Nc2ccncc2)c2oc3ccccc3c2n1 | 11.6µM* | -15.4%[9.24 µM] | 12.6µM* | 10.3µM* | -93.2*
O=C(Nc1cc(-c2ccc(F)c(F)c2)no1)c1ccccc1F | -26.6% | nt | nt | -27.8% | nt
C[C@H](CO)N1C[C@H](C)[C@@H](CN(C)S(=O)(=O)c2ccc(C#N)cc2)OCc2cnnn2CCCC1=O | -5.8% | 15.4% | 0.9% | 1.2% | 13.2
CC(=O)Nc1sc(N)nc1-c1ccccc1 | -18.1% | 2.1% | 7.6% | 3.1% | 30.2
COc1ccc(CN(C)CC(O)COC(c2ccc(OC)cc2)c2ccc(OC)cc2)cc1 (stereo unspecified) | 23.1µM* | 20.6µM* | ? | ? | ?
O=C(/C=C/c1c(F)cccc1Cl)c1ccc(O)cc1 | 23.1µM* | ? | ? | ? | ?
Cc1ccc(N(CC(=O)NCCSc2ccccc2)S(=O)(=O)c2ccc(F)cc2)cc1 | 9.2µM* | nt | nt | ? | nt
CCN(CC)C(=O)Oc1c(Cl)cc(Cl)c2cccnc12 | ? | -6.2% | -14.0% | 18.1% | -0.6
Cc1ccc(C(OCC(C)(C)C[N+](C)(C)C)c2ccccc2)cc1 (stereo unspecified) | 5.17µM* | 2.4% | 1.0% | 5.8µM* | -52.0*
CN(Cc1ccccc1)C(=O)CSc1nc2ccccc2n1Cc1ccccc1F | 6.51µM* | nt | nt | ? | nt
CCOC(=O)Cn1c(=O)n(Cc2ccco2)c(=O)c2ccc(C(=O)NCCc3ccccc3)cc21 | 23.1µM* | -4.6% | -4.3% | 18.4µM* | 1.1
OCCNc1nc2ccccc2nc1NCCO | -5.8% | 4.6% | 6.2% | -16.2% | 9.8
O=C(NC1CCCCC1)C(c1ccc(O)cc1)N(C(=O)c1cnccn1)c1cccc(F)c1 (stereo unspecified) | -21.4% | 11.1% | 4.2% | -4.9% | 3.5
CCc1cccc(NC(=O)C2CCCN(c3ncnc4onc(-c5ccc(F)cc5)c34)C2)c1 (stereo unspecified) | 10.3µM* | nt | nt | 13µM* | nt
Cc1cc(NC(=O)Nc2cccc(C)c2C)no1 | -27.0% | 12.5% | 23.8% | ? | 8.6
CC(C)c1ccccc1NC(=S)N(C)C | -13.9% | -5.9% | -0.3% | -4.3% | -0.2
COc1cc(/C=C/C(=O)Nc2ccc(C)cc2)cc(OC)c1OC | 16.4µM* | -4.3% | -8.3% | ? | 14.8
